# KAT2A inh – qHTS Assay for Inhibitors of GCN5L2. Histone acetyltransferase KAT2A (Homo sapiens), Q92830. GCN5L2 HAT assay, ThioGlo1 CoA-SH fluorescence. Potency, µM (highest dose often 58.9 µM), actives largely listed as inhibitors. 0.21% of 390,000 active. AID 504327, 2011
#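 ThioGlo1-coupled HAT assay: 20nM GCN5L2, 70uM acetyl-CoA, 75uM H3(1-25) peptide, pH 7.5. Fluorescence read at 340/540nm at start and after 20 min at room temperature.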
# VDR inh – Inhibitors of the vitamin D receptor (VDR): qHTS; Vitamin D3 receptor (Homo sapiens), P11473; VDR-SRC2-3 peptide fluorescence polarization, 2 h; 0.93% of 400,000 active; Potency, µM, usual class: inhibitors; AID 504847, 2011
#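 Compounds are added to VDR with labelled SRC2-3 coactivator peptide and held 2 h at room temperature. Inhibition of the VDR–peptide interaction is then read as a change in fluorescence polarization.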
# ALOX12 inh – Primary qHTS assay for inhibitors of human arachidonate 12S-lipoxygenase (ALOX12): Round 2. Polyunsaturated fatty acid lipoxygenase ALOX12 (Homo sapiens), P18054. purified 12hLO, xylenol orange hydroperoxide absorbance. Potency, µM (titrated, usually from 108 µM), actives largely listed as inhibitors. 1.1% of 580,000 active
#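 Purified human 12hLO at 150 nM in 25 mM Hepes, 0.01% Triton X-100, pH 7.0, preincubated 15 min at room temperature with compound. Reaction started with 40 uM arachidonic acid, 30 min at room temperature. Hydroperoxide measured by Fe-xylenol orange, 573/405 nm absorbance ratio.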
# PLK1 PBD block – qHTS for Inhibitors of PLK1-PDB (polo-like kinase 1 - polo-box domain): Primary Screen; Serine/threonine-protein kinase PLK1 (Homo sapiens), P53350; Plk1 PBD binding of FITC phosphopeptide, fluorescence polarization; 2.8% of 360,000 active; Potency, µM, hits mostly inhibitors; further: series mostly up to about 57 µM; nearly all actives have a fitted effect of over 65% in size
# Target sequence (P53350 whole entry, looked up, the tested form may be a part): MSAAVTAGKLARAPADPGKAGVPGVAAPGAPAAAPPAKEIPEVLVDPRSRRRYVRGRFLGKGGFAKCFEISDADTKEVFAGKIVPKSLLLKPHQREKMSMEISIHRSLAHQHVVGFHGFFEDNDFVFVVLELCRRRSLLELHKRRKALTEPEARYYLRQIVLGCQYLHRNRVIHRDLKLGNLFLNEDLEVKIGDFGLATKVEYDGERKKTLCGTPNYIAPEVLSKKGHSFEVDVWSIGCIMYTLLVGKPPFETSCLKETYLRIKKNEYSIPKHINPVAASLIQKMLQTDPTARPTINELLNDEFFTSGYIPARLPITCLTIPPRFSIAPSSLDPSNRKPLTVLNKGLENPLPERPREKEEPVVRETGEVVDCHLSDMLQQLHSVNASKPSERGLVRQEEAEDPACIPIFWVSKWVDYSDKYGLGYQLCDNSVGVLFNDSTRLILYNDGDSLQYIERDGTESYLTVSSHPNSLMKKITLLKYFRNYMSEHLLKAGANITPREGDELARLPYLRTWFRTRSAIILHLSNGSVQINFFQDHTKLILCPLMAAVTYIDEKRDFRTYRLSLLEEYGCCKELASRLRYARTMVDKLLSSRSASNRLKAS
# Numbers stand for hits; - = inactive; ? = inconclusive; . = no result shown; ! = repeats disagree; [ ] = another dose, or the depositor's remark. Only some compounds are listed: those with a hit (about 3% of all), similar ones and a draw of the others. The call rests on the fitted dose curve; in most records, active means well fitted curve in the direction sought with a large enough effect; inconclusive means small, poorly fitted or top-dose-only effect, or another doubt; inactive means no such curve, though single readings can be large; an effect the other way counts as inactive or inconclusive.
SMILES,KAT2A inh,VDR inh,ALOX12 inh,PLK1 PBD block
Cc1[nH]cnc1CSCCn1ccnc1-c1nccn1C,.,.,-,.
O=C(CCCCCCCC(=O)Nc1ccc(C(=O)c2ccccc2)cc1)Nc1ccc(C(=O)c2ccccc2)cc1,.,.,39.8µM,.
COC(=O)c1ccccc1NC(=O)C(C)Oc1ccccc1 (stereo not drawn),-,?,-,3µM
COc1cc(F)ccc1-c1cc2c(nc1-c1ccccc1)nc(C(=O)NCCN(C)C)n2C,.,.,-,.
CSc1ncccc1C(=O)Nc1ccc(OC(F)(F)F)cc1,-,-,-,34µM
Cc1cc(Br)ccc1OCCCCNC(C)(C)C,-,?,?,27µM
CC(C)c1onc(-c2c(Cl)cccc2Cl)c1COc1ccc(/C=C/c2cccc(C(=O)O)c2)c(Cl)c1,13µM,?,-,.
O=Cc1cccn1-c1cccc([N+](=O)[O-])c1,?,-,-,?
COC(=O)c1ccc(Cn2cc([N+](=O)[O-])cn2)cc1,-,-,-,-
COc1ccc2c(c1OC)C(=O)N1N=C(c3ccc(-c4ccccc4)cc3)CC21 (stereo not drawn),-,-,-,-
CCOc1ccc(CNC(=O)CC(C)S(=O)(=O)c2ccc3c(c2)NC(=O)CO3)cc1OC (stereo not drawn),.,.,-,.
CC(C)c1nnc(NC(=O)CS(=O)(=O)Cc2ccccc2)s1,-,-,-,27µM
COc1ccc(CNc2cccc3[nH]c(C(F)(F)F)nc23)cc1,-,-,-,-
Cc1ccc(OCC(=O)N/N=C/C=C/c2ccco2)cc1C,-,-,39.8µM,-
CC1CN(C(=O)c2cc3cc(Cl)cc(Cl)c3oc2=O)CC(C)O1 (stereo not drawn),-,-,-,21.2µM
CCCn1c(N)c(C(=O)CSc2cc(C)c3ccccc3n2)c(=O)[nH]c1=O,.,.,-,.
Clc1ccccc1-c1nnc2sc(CCc3ccccc3)nn12,-,50.1µM,?,7.52µM
S=C(Nc1cc(Cl)ccc1Cl)Nn1cnnc1,-,79.4µM,?,21.2µM
CCOC(=O)c1c(NC(=S)Nc2ccc(OC)cc2)sc2c1CCCCC2,-,-,-,-
Cc1cc(C)c2nc(Nc3nc(C(C)C)cc(=O)[nH]3)nc(C)c2c1,.,.,-,.
Cc1cccc(C(=O)NC(NC(C)C)C(Cl)(Cl)Cl)c1 (stereo not drawn),.,.,-,.
Cn1ccnc1SCc1ccc([N+](=O)[O-])cc1,0.794µM,-,-,-
CCC(CC)C(=O)O,.,.,-,.
C[C@@H](CN1C2=NC[C@H](C)N2C[C@H]1Cc1ccc(O)cc1)NC(=O)CCC1CCCCC1,-,?,-,-
CCC(C(=O)O)N1C(=O)/C(=C/C(C)=C/c2ccccc2)SC1=S (stereo not drawn),?,?,?,24µM
SMILES,KAT2A inh,VDR inh,ALOX12 inh,PLK1 PBD block
Cc1ccc(SC(CC(=O)c2ccc(F)cc2)C(=O)O)cc1 (stereo not drawn),-,22.4µM,-,?
O=c1[nH]c(NCCO)c(N=Cc2ccccc2)c(=O)[nH]1,.,-,-,-
CC(C)c1ccc(OCC(=O)NCCO)cc1,-,?,-,26.7µM
COc1ccc(S(=O)(=O)N2CCC(C(=O)N[C@@H](C)C(=O)NCc3cccc(OC)c3)CC2)cc1,-,-,-,-
COc1ccc(CN=Cc2c(C(=O)O)[nH]c3ccccc23)cc1,-,-,-,-
Cc1ccc(C(=O)CC2(O)C(=O)N(Cc3ccccc3)c3ccccc32)o1 (stereo not drawn),-,-,-,-
O=C(Cc1ccccc1)Nc1ccc(Cl)cn1,-,-,-,-
COc1ccc(/C=C/C(=O)c2cc(O)ccc2O)cc1,-,7.94µM,.,.
CC(C)C(NC(=O)Nc1ccc(F)cc1)C(=O)N(C)C (stereo not drawn),.,.,-,.
CC(C)c1ccc(N(CC(=O)NC2CCCC2)C(=O)CCC(=O)Nc2ccccn2)cc1,-,-,-,23.8µM
O=C(O)Cn1nc(-c2ccccc2)cc1-c1ccccc1,-,?,-,21µM
CC(C)Cn1c(-c2ccc(Br)cc2)c[nH]c1=S,-,?,35µM,17µM
CCn1c2c(c3cc(C(=O)O)ccc31)CCCC2=O,-,-,-,30µM
C[C@H](CO)N1C[C@H](C)[C@H](CN(C)S(=O)(=O)c2cccc(C#N)c2)OCc2cnnn2CCCC1=O,.,.,-,29.9µM
COCCNC(=O)C(=O)NNS(=O)(=O)c1ccc2ccccc2c1,-,?,-,19µM
O=C1c2cccnc2-c2ncccc21,-,-,-,-
O=C(/C=C/c1ccc(O)cc1)c1ccc(O)cc1O,-,79µM!,?,-
Cc1cc(/C=C2/NC(=O)NC2=O)c(C)n1-c1ccc(N2CCOCC2)cc1,-,-,-,-
N#C/C(=C\c1cn(-c2ccccc2)nc1-c1cccs1)S(=O)(=O)c1ccccc1,.,.,-,.
O=C(Nc1ccccc1F)c1ccc(Cn2nc(N3CCN(c4ccccc4)CC3)ccc2=O)o1,-,-,45µM,.
COc1ccccc1CNC(=O)CSc1nnc(C)n1C1CCCCC1,.,.,-,.
O=C(COc1ccc(Cl)cc1)NCc1ccc(F)cc1,-,-,-,27µM
CC1CC/C(=N/Nc2ccccc2)C(=O)N1 (stereo not drawn),-,-,?,-
NC(=S)N/N=C/c1cccc([N+](=O)[O-])c1,.,.,-,.
COc1ccc(C[C@@H]2CN3C(=NC[C@@H]3Cc3ccc(O)cc3)N2C[C@H](C)NC(=O)CCC2CCCCC2)cc1,-,-,.,27µM
SMILES,KAT2A inh,VDR inh,ALOX12 inh,PLK1 PBD block
CCOC(=O)/C(C#N)=C\c1cc(OC)c(OC)cc1[N+](=O)[O-],-,20µM,?,7.52µM
Cc1nc2c3ccccc3n(Cc3ccccc3F)c2s1,-,45µM,-,-
CCC(c1nnc(SCc2nc3ccccc3s2)n1Cc1ccccc1)N(C)C (stereo not drawn),-,-,?,-
CN(C)c1oc(-c2ccccc2Cl)nc1S(=O)(=O)c1ccc2c(c1)OCCO2,.,.,-,.
O=C(CCn1cnc2ccccc21)N/N=C/c1ccccc1O,-,-,-,8.4µM
CCn1c(/C=C/c2c[nH]c3ccccc23)nc2ccccc2c1=O,-,-,-,21µM
Cc1ccc(CNC(=O)CSc2nc(N3CCCCC3)nc(N3CCCCC3)n2)cc1,-,-,?,27µM
CCS(=O)(=O)C1=NSC2=NC(=O)/C(=C\c3ccc(OS(=O)(=O)c4ccccc4)c(OC)c3)C(=N)N21,-,50µM,.,27µM
CCOc1ccccc1CN1CCNC(=O)C1CC(=O)NC1CCCCC1 (stereo not drawn),-,-,-,-
O=C(Nc1ccccn1)c1cc(-c2ccco2)nc2ccccc12,.,.,40µM,.
CSc1nnc(N2C(=O)C(O)=C(C(=O)c3ccco3)C2c2cccc(Cl)c2)s1 (stereo not drawn),-,-,40µM,?

# Bioassay records (PubChem)
